Assay outcomes: PubChem, Pan Lab, Icahn School of Medicine at Mount Sinai
This is one part of a sample in which hits are shown more often than they occur.
RBX1-CUL1 inh: inhibitors of human ROC1-CUL1 ubiquitin ligase activity | in vitro K48 di-Ub FRET, acceptor:donor ratio, 45 min | inhibition, % at 10 µM | 140,000 tested, 0.6% active | AID 1347404, 2020; in the data active means inhibition above about 25%
The depositor's hits bear a star.

SMILES	RBX1-CUL1 inh
O=C1NC(=O)N(c2ccccc2)C(=O)/C1=C\c1ccccc1	-10.0
CN1C(=O)N(C)C(=O)C(Cl)(Cl)C1=O	32.7*
COc1ccc(C(=O)C2CCCN(Cc3ccn[nH]3)C2)cc1F (stereo unspecified)	6.3
CN(C)C(=O)Oc1ccc(-c2c[n+]3ccccc3n2C)cc1	0.7
N=C1C(Cl)C(=O)NC(=O)N1Cc1ccccc1 (stereo unspecified)	-4.3
O=C1C(=O)c2cccc3cccc1c23	0.7
COc1cccc(-n2c(C)nc3c(Br)cc(Br)cc3c2=O)c1	3.8
O=C1NC(=S)N(c2ccc(Br)cc2)C(=O)/C1=C/c1ccc(-c2ccccc2C(=O)O)o1	82.7*
CC1CN=C(Nc2ccc(OC(F)(F)Cl)cc2)S1 (stereo unspecified)	-2.5
CSc1ccc(C(=O)C2CCCN(Cc3cccc(C(C)=O)c3)C2)cc1 (stereo unspecified)	15.3
C=Cc1ccc(Cn2c(C)c(CNCCc3cc(OC)ccc3OC)c(C(=O)O)c2C)cc1	-2.9
Cc1cc(/C=C2\C(=O)NC(=S)N(c3cccc(Cl)c3)C2=O)c(C)n1-c1cc(C(=O)O)cc(C(=O)O)c1	55.4*
Clc1ccccc1C1=NCc2nncn2-c2sc(Br)cc21	3.6
CC1CN=C(Nc2ccccc2F)S1 (stereo unspecified)	4.9
Cc1ccc(C(OCCN2CCCCC2)c2ccccc2)cc1 (stereo unspecified)	1.6
C=CCN1C(=O)/C(=C/c2ccc(Br)s2)C(=O)NC1=S	1.2
COC(=O)C1=C(C)OC(=N)C(C#N)C12C(=O)Nc1ccc(C)cc12 (stereo unspecified)	3.1
Cc1cc(N2CCN(C)CC2)c2ccccc2n1	-1.9
N#CC(C#N)=Cc1ccc(N2CCCCCC2)o1	1.0
Cc1cccc(N2C(=O)/C(=C/c3cc(C)n(-c4ccc(C(=O)O)c(Cl)c4)c3C)C(=O)NC2=S)c1C	12.8
O=C1C(=O)c2ccccc2-c2ccccc21	98.0*
N=C1c2ccccc2CN1c1ccc(Cl)cc1Cl	-11.2
COc1cc(CN2CCN(C(=O)Cc3ccccc3)CC2)cc(OC)c1OC	6.2
O=C1NC(=S)N(c2cccc(F)c2)C(=O)/C1=C/c1ccc(Br)o1	93.8*
CC(C)N1C(=O)/C(=C/C=C/c2ccco2)C(=O)N(Cc2ccco2)C1=O	-3.9
